# Measured values reported in PubChem BioAssay (Tox21).
# Results filed as inconclusive are left out. Where a call stands in place of a potency, no number is given. Where a structure was tested more than once in an assay, its records may differ in their call. The source made the active and inactive calls. Unless noted, the call rests on the fitted dose curve; in most records, active means well fitted curve in the direction sought with a large enough effect in the repeat runs; inconclusive means weak or mixed curves; inactive means no such curve, though single readings can be large; an effect the other way counts as inactive or inconclusive.
# Columns and labels:
# [1] = qHTS assay to identify small molecule agonists of the estrogen receptor alpha (ER-alpha) signaling pathway in the presence of an antagonist - cell viability counter screen (AID 1259386);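 further: series mostly up to about 92 µM; cells exposed to compounds for 22 h at 37 °C before the viability read; nearly all actives have a fitted effect of over 30% in size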
# Outline: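 Steps: 5-day stripped-FBS culture; seed and incubate 24hr; add ICI-182,780 (10.0nM final); pin 15-point compound titration; incubate 22hr at 37C; add CellTiter-Fluor at 21hr; read fluorescence.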
# [2] = target: Progesterone receptor (Homo sapiens) (UniProt P06401); assay: qHTS assay to identify small molecule agonists of the progesterone receptor (PR) signaling pathway (AID 1346784; calls by dose curve; further: nearly all actives have a fitted effect of over 30% in size)
# Outline: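 Agonist qHTS: compounds pinned onto 3,000 PR-UAS-bla HEK 293T cells per well in charcoal-stripped serum medium, 16hr at 37C, then beta-lactamase activity measured by LiveBLAzer FRET fluorescence after 2 hours at room temperature.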
# [3] = target: Progesterone receptor (Homo sapiens) (UniProt P06401); assay: qHTS assay to identify small molecule antagonists of the progesterone receptor (PR) signaling pathway (AID 1346795; active means well fitted inhibition curve with a large enough effect in the signal ratio in the repeat runs, not every such curve was filed as active; the % refers to the signal ratio)
# Outline: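 Antagonist mode with agonist R5020 at 1 nM final and 16 hr incubation at 37C. Reporter was beta-lactamase driven by UAS in HEK293T (PR-UAS-bla), 2% charcoal-stripped serum; signal from LiveBLAzer FRET substrate, 2 hr at room temperature.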
# [4] = qHTS assay to identify small molecule antagonists of the progesterone receptor (PR) signaling pathway - cell viability counter screen (AID 1346798); further: series mostly up to about 92 µM; nearly all actives have a fitted effect of over 50% in size
# Outline: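 Cytotoxicity read as CellTiter-Glo luminescence (30 min, room temperature) in the same wells as the beta-lactamase readout. HEK293T PR-UAS-bla cells in charcoal-stripped 2% FBS received compound and R5020, then 16 h at 37C, 5% CO2.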
# [5] = qHTS assay to identify small molecule agonists of the progesterone receptor (PR) signaling pathway - cell viability counter screen (AID 1346799; calls by dose curve; further: nearly all actives have a fitted effect of over 45% in size)
# Outline: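 Cytotoxicity measured by CellTiter-Glo luminescence (30 min, RT) in the same wells as the PR beta-lactamase agonist read. Those HEK293T cells had 16 h compound treatment at 37 C in 2% charcoal-stripped FBS medium.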
# [6] = qHTS assay to identify small molecule antagonists of the TGF-beta/Smad signaling pathway - cell viability counter screen (AID 1346824); further: nearly all actives have a fitted effect of over 50% in size
# Outline: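 Cytotoxicity counter-screen run in the same wells as the beta-lactamase Smad reporter read: CellTiter-Glo luminescence after 30 min at room temperature. HEK 293T SBE-bla cells had 5 hr compound exposure at 37 C with TGF-beta1 (0.25 ng/mL stock).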
# [7] = qHTS assay to identify small molecule agonists of the TGF-beta/Smad signaling pathway - cell viability counter screen (AID 1346829); further: top concentration of the series differs between compounds; nearly all actives have a fitted effect of over 45% in size
# Outline: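 Tox21 qHTS format: SBE-bla HEK 293T cells treated with DMSO-dissolved compounds for 5 hr; CellTiter-Glo luminescence after 30 min at room temperature.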
# [8] = target: Thyrotropin-releasing hormone receptor (Homo sapiens) (UniProt P34981); assay: qHTS assay to identify small molecule antagonists of the thyrotropin-releasing hormone receptor (TRHR) signaling pathway (AID 1346877; active means well fitted inhibition curve with a large enough effect in the repeat runs, not every such curve was filed as active; further: series mostly up to about 51 µM)
# Outline: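 Human TRHR in HEK293 cells; inhibition of the intracellular calcium rise triggered by 1 nM TRH was followed by fluorescence over 3 min. Compounds were run at 15 concentrations, three replicates each.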
# [9] = target: Thyrotropin-releasing hormone receptor (Homo sapiens) (UniProt P34981); assay: qHTS assay to identify small molecule agonists of the thyrotropin-releasing hormone receptor (TRHR) signaling pathway (AID 1346891; calls by dose curve; further: series mostly up to about 58 µM)
# Outline: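 Agonist-mode intracellular calcium readout: kinetic fluorescence over 3 min at 1 s intervals after compound addition to TRHR-HEK293 cells (18 h seeded, 2 h dye-loaded at 37 C). Fifteen concentrations, triplicates.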
# [10] = Human pregnane X receptor (PXR) small molecule agonists, qHTS cell viability counter screen (AID 1346977); further: nearly all actives have a fitted effect of over 50% in size
# Outline: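 Same-well viability read: CellTiter-Fluor added after 23 hr compound exposure, fluorescence measured 1 hr later. Cells were PXR-Luc HepG2 seeded at 2,000/well in 5% charcoal-stripped FBS medium, rested 5 hr before dosing at 37 C.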
# [11] = Caspase-3/7 induction in HepG2 cells by small molecules, qHTS assay (AID 1346978); further: nearly all actives have a fitted effect of over 15% in size
# Outline: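 Caspase-3/7 induction was measured by Caspase-Glo 3/7 luminescence (30 min, room temperature) after a 17 hr compound exposure of wild-type HepG2 cells seeded at 2,000 per well and pre-incubated 5 hr.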
# [12] = Caspase-3/7 induction in CHO-K1 cells by small molecules, qHTS cell viability counter screen (AID 1346979); further: nearly all actives have a fitted effect of over 35% in size
# Outline: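 Cytotoxicity counter screen: CellTiter-Fluor added to compound-treated wild-type CHO-K1 cells at 16 h (37C, 5% CO2), fluorescence measured 1 h later; same wells as caspase-3/7 measurement.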
# [13] = Caspase-3/7 induction in CHO-K1 cells by small molecules, qHTS assay (AID 1346980); further: nearly all actives have a fitted effect of over 15% in size
# Outline: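 Luminescent Caspase-Glo 3/7 read (30min, room temperature) quantified apoptosis induction. Cells were wild-type CHO-K1, treated with compound for 17hr at 37 C and 5% CO2.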
# [14] = Caspase-3/7 induction in HepG2 cells by small molecules, qHTS cell viability counter screen (AID 1346981); further: series mostly up to about 92 µM; nearly all actives have a fitted effect of over 30% in size
# Outline: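 The parent HepG2 line is plated at 2,000 cells per well and rested 5 hr before compound pinning from DMSO stocks. Following a 16-hr treatment at 37 C, a fluorogenic live-cell substrate (CellTiter-Fluor) reports viability after 1 hr.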
# [15] = target: Nuclear receptor subfamily 1 group I member 2 (Homo sapiens) (UniProt O75469); assay: Human pregnane X receptor (PXR) small molecule agonists, qHTS assay (AID 1346982); further: nearly all actives have a fitted effect of over 35% in size
# Outline: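 After plating in 5% charcoal-stripped FBS and a 5 hr rest, PXR-Luc HepG2 cells received compounds in DMSO. Following 24 hr at 37 C, ONE-Glo was added and light output read.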
# [16] = target: Cytochrome P450 2D6 (Homo sapiens) (UniProt P10635); assay: Cytochrome P450 Family 2 Subfamily D Member 6 (CYP2D6) small molecule antagonists: luciferase reporter qHTS assay (AID 1671196); further: nearly all actives have a fitted effect of over 50% in size; further: potency means the concentration at half of the fitted maximal effect
# Outline: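 Quantitative HTS of Tox21 chemicals against CYP2D6 using a luminescent proluciferin substrate. After NADPH addition, 1 h room-temperature reaction; luminescence recorded 20 min post detection reagent.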
# [17] = qHTS assay to identify small molecule agonists of the TGF-beta/Smad signaling pathway (AID 1346859; active means well fitted activation curve with a large enough effect in the signal ratio in the repeat runs, not every such curve was filed as active; the % refers to the signal ratio; further: series mostly up to about 77 µM)
# Outline: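 Fluorescence (ex 405 nm; em 460 and 530 nm) was read 2 h after LiveBLAzer FRET substrate at RT. The preceding compound treatment of overnight-plated SBE-bla HEK293T cells lasted 5 h at 37 C.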
# [18] = target: Nuclear receptor subfamily 1 group I member 2 (Rattus norvegicus) (UniProt Q9R1A7); assay: Rat pregnane X receptor (rPXR) activation by small molecules, qHTS assay (AID 1346983); conditions: rPXR luciferase reporter cells, One-Glo luminescence, 24 h; stronger effect = higher value; further: nearly all actives have a fitted effect of over 20% in size
# Outline: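 Luminescent readout (One-Glo luciferase, 30 min room temperature) followed 24 hr compound treatment at 37 C of rPXR cells plated 2,000 per well and preincubated 5hr; qHTS format with compounds delivered in DMSO.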
# [19] = target: Nuclear receptor subfamily 1 group I member 2 (Homo sapiens) (UniProt O75469); assay: CYP3A4 induction through human pregnane X receptor (PXR) by small molecules, qHTS assay (AID 1346984); further: nearly all actives have a fitted effect of over 40% in size
# Outline: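 Human PXR activation is tracked via CYP3A4 promoter-luciferase in DPX-2 (HepG2) cells. Compounds treat cells for 24hr at 37C, and luminescence is read after One-Glo.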
# [20] = target: Nuclear receptor subfamily 1 group I member 2 (Homo sapiens) (UniProt O75469); assay: Human pregnane X receptor (PXR) activation by small molecules, qHTS assay (AID 1346985); further: nearly all actives have a fitted effect of over 40% in size
# Outline: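 DPX-2 cells (HepG2 co-transfected with a PXR response element and a CYP3A4-promoter luciferase construct) were seeded at 2,000 per well, rested 5 hr at 37C, then exposed to DMSO-dissolved compounds for 24 hr. Activation was read as luciferase luminescence.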
# Chain of Thyrotropin-releasing hormone receptor (Homo sapiens) (P34981 whole entry, looked up): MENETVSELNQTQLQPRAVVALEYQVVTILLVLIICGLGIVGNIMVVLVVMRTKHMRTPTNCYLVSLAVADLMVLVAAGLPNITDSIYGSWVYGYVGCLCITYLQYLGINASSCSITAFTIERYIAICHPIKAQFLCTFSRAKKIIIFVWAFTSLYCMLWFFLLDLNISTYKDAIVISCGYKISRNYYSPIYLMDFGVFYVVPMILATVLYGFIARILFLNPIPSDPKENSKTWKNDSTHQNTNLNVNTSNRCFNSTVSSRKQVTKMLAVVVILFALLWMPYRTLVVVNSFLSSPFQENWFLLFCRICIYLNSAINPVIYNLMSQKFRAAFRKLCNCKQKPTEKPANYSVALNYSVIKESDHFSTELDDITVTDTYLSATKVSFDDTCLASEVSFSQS
# Chain of Cytochrome P450 2D6 (Homo sapiens) (P10635 whole entry, looked up): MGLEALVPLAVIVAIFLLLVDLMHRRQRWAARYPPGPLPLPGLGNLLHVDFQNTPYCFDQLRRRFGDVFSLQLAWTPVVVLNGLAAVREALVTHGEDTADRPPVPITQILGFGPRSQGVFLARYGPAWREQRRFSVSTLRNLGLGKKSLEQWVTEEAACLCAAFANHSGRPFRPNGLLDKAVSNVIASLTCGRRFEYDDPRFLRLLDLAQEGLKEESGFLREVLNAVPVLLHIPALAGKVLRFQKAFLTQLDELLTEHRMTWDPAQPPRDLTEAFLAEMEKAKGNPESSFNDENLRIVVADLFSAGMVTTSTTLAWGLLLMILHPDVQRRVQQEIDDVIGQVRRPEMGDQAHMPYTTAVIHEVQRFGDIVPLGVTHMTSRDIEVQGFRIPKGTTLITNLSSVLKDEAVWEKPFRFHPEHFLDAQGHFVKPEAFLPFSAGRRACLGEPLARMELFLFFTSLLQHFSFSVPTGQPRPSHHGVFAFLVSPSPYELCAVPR
# Chain of Progesterone receptor (Homo sapiens) (P06401 whole entry, looked up): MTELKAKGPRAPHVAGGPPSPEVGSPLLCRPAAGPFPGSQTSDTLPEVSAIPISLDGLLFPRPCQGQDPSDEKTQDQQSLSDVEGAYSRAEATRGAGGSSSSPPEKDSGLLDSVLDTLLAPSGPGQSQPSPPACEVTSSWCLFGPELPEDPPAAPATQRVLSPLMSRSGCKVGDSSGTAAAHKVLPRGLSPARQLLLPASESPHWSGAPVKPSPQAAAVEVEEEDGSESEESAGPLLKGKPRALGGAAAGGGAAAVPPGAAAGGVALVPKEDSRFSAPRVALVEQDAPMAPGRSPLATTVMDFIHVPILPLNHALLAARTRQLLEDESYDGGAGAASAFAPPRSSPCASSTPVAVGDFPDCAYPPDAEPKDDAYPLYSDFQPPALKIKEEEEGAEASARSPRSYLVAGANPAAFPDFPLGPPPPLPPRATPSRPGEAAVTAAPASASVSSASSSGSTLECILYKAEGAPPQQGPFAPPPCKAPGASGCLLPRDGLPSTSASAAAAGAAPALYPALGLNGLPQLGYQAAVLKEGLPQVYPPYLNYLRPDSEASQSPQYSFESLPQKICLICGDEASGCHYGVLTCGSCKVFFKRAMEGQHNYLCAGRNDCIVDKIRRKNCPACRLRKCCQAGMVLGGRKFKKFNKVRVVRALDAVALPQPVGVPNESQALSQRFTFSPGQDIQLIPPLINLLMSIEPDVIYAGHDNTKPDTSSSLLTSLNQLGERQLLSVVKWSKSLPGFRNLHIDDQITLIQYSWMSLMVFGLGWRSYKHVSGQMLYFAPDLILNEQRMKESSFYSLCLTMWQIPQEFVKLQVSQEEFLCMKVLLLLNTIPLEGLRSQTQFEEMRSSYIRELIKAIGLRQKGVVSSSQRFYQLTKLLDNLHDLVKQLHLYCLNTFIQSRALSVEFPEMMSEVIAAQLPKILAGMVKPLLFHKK
# Chain of Nuclear receptor subfamily 1 group I member 2 (Homo sapiens) (O75469 whole entry, looked up): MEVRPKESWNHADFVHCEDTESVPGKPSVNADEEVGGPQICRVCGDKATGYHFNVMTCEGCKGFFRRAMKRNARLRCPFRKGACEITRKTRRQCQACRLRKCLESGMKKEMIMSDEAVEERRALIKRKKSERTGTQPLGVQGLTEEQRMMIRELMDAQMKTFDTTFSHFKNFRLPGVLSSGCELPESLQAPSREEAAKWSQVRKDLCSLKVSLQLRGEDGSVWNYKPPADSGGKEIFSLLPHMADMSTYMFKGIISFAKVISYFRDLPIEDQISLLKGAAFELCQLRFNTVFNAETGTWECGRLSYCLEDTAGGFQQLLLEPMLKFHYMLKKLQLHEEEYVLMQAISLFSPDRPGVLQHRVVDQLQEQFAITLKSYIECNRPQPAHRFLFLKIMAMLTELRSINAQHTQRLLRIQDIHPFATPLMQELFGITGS
# Chain of Nuclear receptor subfamily 1 group I member 2 (Rattus norvegicus) (Q9R1A7 whole entry, looked up): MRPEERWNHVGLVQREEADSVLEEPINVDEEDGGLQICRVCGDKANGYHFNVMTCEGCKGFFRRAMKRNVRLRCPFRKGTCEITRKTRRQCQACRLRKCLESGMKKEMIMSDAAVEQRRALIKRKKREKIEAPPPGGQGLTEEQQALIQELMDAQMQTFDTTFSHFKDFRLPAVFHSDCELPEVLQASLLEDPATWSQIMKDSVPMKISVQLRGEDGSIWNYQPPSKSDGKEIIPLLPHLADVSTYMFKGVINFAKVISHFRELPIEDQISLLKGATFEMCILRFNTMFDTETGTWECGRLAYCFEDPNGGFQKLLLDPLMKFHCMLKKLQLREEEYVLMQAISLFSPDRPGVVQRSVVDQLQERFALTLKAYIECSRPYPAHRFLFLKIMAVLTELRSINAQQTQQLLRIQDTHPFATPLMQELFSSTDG
SMILES,Potency [1],Potency [2],Potency [3],Potency [4],Potency [5],Potency [6],Potency [7],Potency [8],Potency [9],Potency [10],Potency [11],Potency [12],Potency [13],Potency [14],Potency [15],Potency [16],outcome [17],max activation [18],Potency [19],Potency [20]
CC(C)(C)NCC(O)COc1ccccc1OCC1CCCO1 (centres undefined),inactive,inactive,inactive,inactive,inactive,inactive,inactive,inactive,inactive,inactive,inactive,inactive,inactive,inactive,inactive,2.75 µM (active),–,–,–,–
O=C(O)CCc1ccccc1,inactive,inactive,inactive,–,inactive,inactive,inactive,inactive,inactive,inactive,inactive,inactive,–,–,inactive,inactive,inactive,–,–,–
Cc1ccnc2c1NC(=O)c1cccnc1N2C1CC1,inactive,inactive,inactive,inactive,inactive,inactive,inactive,inactive,inactive,inactive,inactive,inactive,inactive,inactive,inactive,7.4 µM (active) and inactive,–,-1.62% (inactive),inactive,inactive
